The values that follow come from PubChem BioAssay (NCATS).

Each structure is given as a SMILES string. Inconclusive results are not listed. A call without a number means that no potency is given here. Values without a mark were called inactive. Active and inactive are the calls of the source. Calls come from the whole dose curve; as a rule, active = well fitted inhibition curve with a large enough effect; inconclusive = small, poorly fitted or top-dose-only effect; inactive = flat fitted curve, though single readings scatter. Where a SMILES comes first, the peptide text is derived from it. Bridges are numbered along the chain shown (N, C = ends). [ ]: non-standard residue; d: D form. NMeY = CN[CH](Cc1ccc(O)cc1)C(=O)O

Assay [1] has as its target Calcium and integrin-binding protein 1 (Homo sapiens) (UniProt Q99828). The experiment in a line: Primary qHTS for Identification of Calcium Integrin Binding Protein 1 (CIB1) Competitor (AID 1508620).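 Note: GST tagged CIB1 binding a fluorescein labelled alphaIIb integrin peptide tracer; top concentration of the series differs between compounds.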 The method in brief:
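CIB1-GST (1 uM final) and compound incubated 15 min at room temperature before adding FITC-alphaIIb peptide tracer (100 nM final). Competition for binding read by fluorescence polarization (ex 480, em 540) after another 15 min at room temperature.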
(qHTS replaces the single test concentration by a dilution series.)

The nature of assay [2]: Primary qHTS for inhibitors of nuclear receptor binding SET domain protein 2 (NSD2) in an isogenic RCH-ACV NSD2 p.E1099K mutant (9B) (AID 1645876). Note: nearly all actives have a fitted effect of over 70% in size. Note: potency is the fitted concentration of half-maximal effect.

Sequence of Calcium and integrin-binding protein 1 (Homo sapiens) (Q99828 whole entry, looked up): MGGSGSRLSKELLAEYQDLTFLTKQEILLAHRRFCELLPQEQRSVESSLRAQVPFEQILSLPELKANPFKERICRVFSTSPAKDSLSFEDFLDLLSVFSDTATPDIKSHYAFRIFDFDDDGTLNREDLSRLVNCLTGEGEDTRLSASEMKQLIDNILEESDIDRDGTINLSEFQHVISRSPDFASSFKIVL

Take `C[C@H](NC(c1cccc2[nH]c(=O)c(=O)[nH]c12)P(=O)(O)O)c1ccc(Br)cc1` (stereo partly drawn): the Potency result in assay [1] and in assay [2] was “inactive” in each case.
As to `C=C(C(=O)OC)C1C(O)CC2(C)C(=O)CCC(O)(CO)C2C1O` (stereo not drawn), the Potency entry in assay [1] and in assay [2] was “inactive” each time.
In the case of `COc1c2c(cc3c1-c1c(cc4c(c1OC)OCO4)CC(C)C(C)C3)OCO2` (stereo not drawn), the Potency result in assay [1] and in assay [2] was “inactive” throughout.
Regarding `C/C=C/C1=CC2=C(CO1)C(=O)C(C)(O)C(OC(=O)c1c(C)cc(OC)cc1O)C2` (stereo not drawn), the Potency entry in assay [1] is “inactive”. Also, the Potency in assay [2] was 16 µM (active).
For `CC(=O)/C=C/[C@H]1[C@](C)(O)[C@@H](O)[C@H](OC(C)=O)C2C(C)(C)CCC[C@@]21C` (stereo partly drawn) the same measures were “inactive” and “inactive”.
In the case of `CC(C)c1cc(C(=O)N2CC[C@@H](NC(=O)C3CC3)C2)n[nH]1`, the Potency entry in assay [1] and in assay [2] was “inactive” each time.
`CC1CCC2C(C(=O)O)=COC(O[C@@H]3O[C@H](CO)[C@@H](O)[C@H](O)[C@H]3O)C12` (stereo partly drawn): the Potency result in assay [1] and in assay [2] was “inactive” throughout.
Turning to `C[C@H](C/C=C/C(C)(C)O)[C@H]1CC[C@@]2(C)[C@@H]3[C@@H](O[C@@H]4O[C@H](CO)[C@@H](O)[C@H](O)[C@H]4O)C=C4C(CC[C@H](O)C4(C)C)[C@]3(C=O)CC[C@]12C` (stereo partly drawn), the Potency result in assay [1] and in assay [2] was “inactive” in each case.
For `CC(=O)c1cc2c(cc1O)OC(C)(C)C=C2`, the Potency entry in assay [1] and in assay [2] was “inactive” each time.
On to `CC(=O)N[C@@H](CCCCN)C(=O)N(C)[C@@H](CC(C)C)C(=O)N[C@H](C(=O)N(C)[C@@H](Cc1ccccc1)C(=O)N[C@H](Cc1ccccc1)C(N)=O)C(C)C`, for which the activity change, negative = inhibition in assay [1] was 1.59% [at 12.4 µM]. Besides, the outcome in assay [2] is “inactive [at 4.96 µM]”.
Consider `CC(C)(O)/C=C/C1=CC(=O)[C@@](C)(O)C[C@H]1O`, for which the Potency result in assay [1] and in assay [2] was “inactive” each time.
Turning to `COC(=O)CC(O)C1OC(c2ccccc2)C(O)C1O` (stereo not drawn), the Potency entry in assay [1] and in assay [2] was “inactive” each time.
As for `CC1=C(CCC(C)CC(=O)O)[C@@]2(C)CCCC(C)(C)C2CC1=O` (stereo partly drawn), the Potency entry in assay [1] and in assay [2] was “inactive” in each case.
Take `C=C1CCC2C(C)(C(=O)OC)CCCC2(C)C1CCC(C)CC(=O)O` (stereo not drawn): the Potency entry in assay [1] and in assay [2] was “inactive” in each case.
Regarding `Clc1cc2c(NC3CCCC3)nnc(-c3ccncc3)c2cc1Cl`, the Potency result in assay [1] and in assay [2] was “inactive” each time.
As for `CC(=O)O[C@@H]1C[C@@H](OC(C)=O)C(C)(C)/C=C/[C@H](C)[C@H](OC(C)=O)[C@@]2(O)C[C@H](C)[C@H](OC(=O)c3ccccc3)[C@@H]2/C=C/1C`, the Potency result in assay [1] and in assay [2] was “inactive” each time.
As for `C=C1[C@@H]2CC[C@@H]3[C@@](CCC4C(C(=O)O)(C(=O)O)C[C@@H](O[C@@H]5O[C@H](CO)[C@@H](O)[C@H](O)[C@H]5OC(=O)CC(C)C)C[C@]43C)(C2)[C@H]1O` (stereo partly drawn), the Potency result in assay [1] and in assay [2] was “inactive” throughout.
Consider `COc1cc(C2c3cc4c(c(O)c3CC(CO)C2C(=O)O)OCO4)cc(OC)c1O` (stereo not drawn), for which the Potency entry in assay [1] was “inactive”. Besides, the Potency in assay [2] was 2.52 µM (active).
Take `COc1ccc(CCO[C@@H]2O[C@H](CO[C@@H]3OC[C@H](O)[C@H](O)[C@H]3O)[C@@H](O)[C@H](O)[C@H]2O)cc1`: the Potency result in assay [1] and in assay [2] was “inactive” in each case.
Consider `O=C(/C=C/c1ccc(O)cc1)OC1[C@H](O)CC(O)(C(=O)O)C[C@H]1O` (stereo partly drawn), for which the Potency result in assay [1] and in assay [2] was “inactive” in each case.
Regarding `COc1ccc(C(O)C(C)OC2OC(CO)C(O)C(O)C2O)cc1` (stereo not drawn), the Potency result in assay [1] and in assay [2] was “inactive” each time.
On to `CN1c2ccccc2C(=O)N2CCC3c4ccccc4NC3C21` (stereo not drawn), for which the Potency entry in assay [1] is “inactive”. Also, the Potency in assay [2] was 2.26 µM (active).
For `CC(O)CCC1C(CO[C@@H]2O[C@H](CO)[C@@H](O)[C@H](O)[C@H]2O)CC(O)CC1(C)C` (stereo partly drawn) the same measures were “inactive” and “inactive”.
For `CC1(O)CCCC2(C)C1CCC13CC(CO)C(CCC12)C3` (stereo not drawn), in that order: “inactive” and “inactive”.
For `CC1=CC2/C=C(\C)CC[C@@H](O)[C@@H](O)[C@@H]3O[C@@H]3C(=O)[C@]23C(=O)N[C@@H](CC(C)C)[C@@H]3[C@@H]1C` (stereo partly drawn) the same measures were “inactive” and “inactive”.
With `CC(=O)CCC1=C(C)C(O[C@@H]2O[C@H](CO)[C@@H](O)[C@H](O)[C@H]2O)C(O)CC1(C)C` (stereo partly drawn), the Potency result in assay [1] and in assay [2] was “inactive” in each case.
For `C=C1C(=O)O[C@H]2C1[C@H](OC(=O)/C(=C/CO)COC(=O)/C(C)=C/CO)CC(=C)[C@@H]1CC(=O)[C@@H](C)[C@@H]12` (stereo partly drawn), the Potency result in assay [1] is “inactive”. The Potency in assay [2] is 3.55 µM (active).
For `O=C(/C=C\n1cnc(-c2cc(C(F)(F)F)cc(C(F)(F)F)c2)n1)N1CC(F)(F)C1`, in that order: “inactive” and 0.934 µM (active).
For `CCC(C)C1NC(=O)C2CCCN2C(=O)C(NC(C)=O)C(C)OC(=O)C(Cc2ccc(OC)cc2)N(C)C(=O)C2CCCN2C(=O)C(C(C)C)NC1=O` (stereo not drawn) (Ac-TPIVP[NMeY](Me); ester 1-C; configuration not given here), in that order: “inactive” and “inactive”.
